# Compound activity: PubChem BioAssay, National Center for Advancing Translational Sciences (NCATS)
# TDP1 cell CPT – DT40-hTDP1 cell growth loss with CPT | chicken DT40 Tdp1-/-;hTDP1 cells + 20 nM CPT, ATP luminescence, 48 h | Potency, µM (titrated, usually from 46.2 µM), inactives show top-dose activity change, negative = growth inhibition, usual class: inhibitors | 12% of 420,000 active | AID 686979; further: potency means the concentration at half of the fitted maximal effect; nearly all actives have a fitted effect of over 55% in size
#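 Cell growth measured by CellTiter-Glo luminescence after a minimum 48 h, 37 C compound exposure with 20 nM CPT in Tdp1-knockout DT40 cells stably expressing hTDP1, seeded 400/well; qHTS titration format.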
# HT1080NT lethal – kills 2HG-producing HT-1080-NT fibrosarcoma cells | HT-1080-NT fibrosarcoma viability, CellTiter-Glo ATP luminescence, 48 h | Potency, µM (series often up to 46.1 µM), without a hit: at the top dose activity, negative = less viability, most hits filed as cytotoxic | 1.6% of 360,000 active | AID 686970;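 further: NT is the 2HG producing partner of a matched IDH1 knockdown line; potency means the concentration at half of the fitted maximal effect; 0% = DMSO-treated cells and -100% = media-only wells without cells; nearly all actives have a fitted effect of over 55% in size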
#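 Viability by CellTiter-Glo luminescence after 48 h compound exposure at 37C of HT-1080-NT cells (750/well, RPMI, 5% FBS). % activity scaled between DMSO wells and medium-only wells, then curve-fitted and categorized by curve class.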
# IL1B secr inh – inflammasome signaling inhibition, IL-1 beta readout. 4.7% of 360,000 active. THP-1 LPS/ATP IL-1B secretion, AlphaLISA, 16 h; hits give low values. activity change, % at 57.5 µM; in the data active means activity change below about -50%; inconclusive means mostly about -30% to -49%
#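 Secreted IL-1B measured by AlphaLISA bead assay after 16 h compound exposure of THP-1 cells; compounds (final up to 57.5 uM) added 1 h before LPS (250 ng/mL) and ATP (1.25 mM) stimulation; lower signal means less secretion.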
# DT40 TDP1 no CPT – qHTS for Inhibitors of human tyrosyl-DNA phosphodiesterase 1 (TDP1): qHTS in cells in absence of CPT. DT40 Tdp1-/- hTDP1 cells, no CPT, ATP luminescence, 48 h. Potency, µM (titrated, usually from 46.2 µM), without a hit: at the highest dose activity change, negative = growth inhibition, most hits filed as inhibitors. 15% of 420,000 active; further: potency means the concentration at half of the fitted maximal effect; nearly all actives have a fitted effect of over 55% in size
#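 Readout: luminescence from CellTiter-Glo after 30 min in the dark at RT. Cells: DT40 Tdp1-/- with stable hTDP1, 400/well. Exposure: compounds alone, ≥48 hr, 37 °C.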
# uPA generation – cell surface uPA generation inhibition; cell surface uPA generation assay, qHTS; 0.31% of 330,000 active; AID 540303; Potency, µM (top dose mostly 38.3 µM), for inactives: at the top dose activity change, negative = inhibition, actives largely listed as inhibitors; active means well fitted inhibition curve with a large enough effect; inconclusive means small, poorly fitted or top-dose-only effect; inactive means no such curve, though single readings can be large or run the other way; tested in mouse RAW 264.7 cells; further: potency means the concentration at half of the fitted maximal effect; nearly all actives have a fitted effect of over 55% in size
# HT1080 IDH1KD tx – kills HT-1080 cells with IDH1 knockdown. HT-1080 IDH1 knockdown viability, ATP luminescence, 48 h. Potency, µM (doses to about 46.1 µM), without a hit: top-dose activity, negative = toxicity, hits mostly cytotoxic. 2% of 360,000 active;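 further: potency means the concentration at half of the fitted maximal effect; 0% = DMSO wells and -100% = cell-free medium wells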
#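 HT-1080-IDH1KD cells (IDH1 knocked down), 750/well in RPMI with 5% FBS, treated with compound 48 h at 37 degrees C. Viability by CellTiter-Glo luminescence, normalised to DMSO and no-cell wells; concentration-response curves classed.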
# Numbers without * were called inactive; ? = inconclusive; · = not tested or not shown; [ ] = remark or other dose. The list is not random: actives were taken first. Their share in the collection is about 19%. Unless noted, the call rests on the fitted dose curve; in most records, active means well fitted curve in the direction sought with a large enough effect; inconclusive means small, poorly fitted or top-dose-only effect, or another doubt; inactive means no such curve, though single readings can be large; an effect the other way counts as inactive or inconclusive. Unless noted, on the % scale 0 is the no-effect control and ±100 the full control effect.
SMILES,TDP1 cell CPT,HT1080NT lethal,IL1B secr inh,DT40 TDP1 no CPT,uPA generation,HT1080 IDH1KD tx
N#Cc1c(N2CCN(C(=O)c3ccco3)CC2)nc(-c2ccccc2)c2c1CCCC2,26µM*,?,-52*,?,?,?
COc1ccccc1C(=O)COC(=O)C1CCN(S(=O)(=O)c2ccccc2)CC1,-25%,1%,0,8%,·,6%
CCOC(=O)c1[nH]c(C)c(C(=O)OCC(=O)NCc2ccc(OC)c(OC)c2)c1C,?,1%,12,?,10%,-4%
COc1ccc(C(=O)c2cc(C(C)=O)c(Nc3ccccc3)s2)cc1,?,?,?,26µM*,-7%,?
CCOC(=O)c1c(-c2ccc(F)cc2)csc1NC(=O)CN1C(=O)NC2(CCCCC2C)C1=O (configuration not stated),21µM*,-28%,15,?,-5%,?
Cc1ccc(C)c(Cn2nc(-c3ccccc3)ccc2=O)c1,?,?,-75*,?,0%,-29%
CC1CCc2c(sc(NC(=O)Cc3ccccc3)c2C(=O)Nc2ccc(Cl)cc2)C1 (configuration not stated),15µM*,·,·,?,·,·
O=[N+]([O-])c1ccc(Sc2cccc3cccnc23)c2cccnc12,18µM*,0%,27,26µM*,-3%,4%
COc1ccc(CCN(C)Cc2ccc(OC)c(OCc3ccccc3)c2)cc1OC,?,-8%,-21,23µM*,·,?
CC1=C(c2ccc(C(C)C)cc2)S(=O)(=O)NC1=NCc1ccc(OC(C)C)cc1,-14%,·,·,-14%,·,·
Cc1ccc(Cn2cnc3ccccc32)cc1,15µM*,-25%,-54*,21µM*,-12%,?
CC(C)(C)OC(=O)NCCCC[C@H](NC(=O)c1nc[nH]c1C(=O)NCc1ccccc1)C(=O)OC(C)(C)C,?,-16%,?,?,?,?
Cc1ccc(NC(=O)CCCCCN2C(=O)c3ccccc3C2=O)nc1,-1%,7%,36,?,-1%,5%
CC(=O)Cc1nsc(NC(=O)c2ccc(-c3ccc(Cl)cc3Cl)o2)n1,-9%,0%,18,?,0%,7%
CCN(CC)S(=O)(=O)c1ccc(N2CCOCC2)c(NC(=O)c2cc3ccccc3o2)c1,?,1%,-26,?,·,10%
C[C@@H]1O[C@H](C2CCCC2)Cc2[nH]c(=S)[nH]c(=O)c21,-24%,-1%,38,-19%,·,0%
Cc1cc(Nc2cc(Cl)cc(Cl)c2)nc(N)n1,?,-5%,27,10µM*,-15%,-3%
CC1(C)Oc2ccc3ccc(=O)oc3c2/C(=C/Nc2ccccc2)C1=O,?,-25%,-59*,-28%,-1%,-28%
CCCCOc1ccccc1C(=O)N(Cc1sccc1C)C1CCS(=O)(=O)C1 (configuration not stated),?,·,·,21µM*,·,·
Cc1cc(C)c(Nc2nn3c(=O)c4cc5c(cc4nc3s2)OCO5)c(C)c1,-6%,·,·,-6%,·,·
COc1ccccc1-c1nc(SCC(=O)N2CCOCC2)n[nH]1,2%,-1%,37,1%,-13%,-4%
CNc1c([N+](=O)[O-])cnn1-c1ccccn1,15%,8%,13,1%,-1%,21%
COc1ccc(C(NC(C)=O)c2ccc3cccnc3c2O)cc1OC (configuration not stated),6.3µM*,·,·,6.3µM*,·,·
O=C(CSc1ccc(Cl)cc1)N1CCN(c2c(Cl)cccc2[N+](=O)[O-])CC1,16µM*,-29%,-14,15µM*,12%,-28%
